Pf growth 96h: P. falciparum growth inhibition at 96 hours; Potency, µM (highest dose often 28.7 µM), for inactives: top-dose activity change, negative = inhibition, actives largely listed as inhibitors; 320,000 tested, 6.9% active; P. falciparum luciferase reporter growth, 96 h; also: potency is read from the fitted curve at half-maximal effect; % is scaled to controls: 0 for no effect and ±100 for the full control effect
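P. falciparum expressing integrated firefly luciferase grown in erythrocytes (2% hematocrit, 0.05% parasitemia final) with compounds for 96 hours at 37 C, 5% CO2. Growth inhibition read as loss of luminescence after adding luciferase detection reagent.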
Cycloheximide cs: counter-screen hit for Shiga toxin inhibitors, cycloheximide; cell reporter, cycloheximide protein synthesis inhibition counterscreen; max response, %; 300,000 tested, 12% active; in the data active = max response mostly above about 13%, no sharp cut-off; inactive = mostly below about 14%; also: read at 38.3 µM for the half of the compounds with a filed dose; 0% is about no effect
Shiga inhibitor: inhibitors of Shiga toxin in Vero cells; 290,000 tested, 9.2% active; inhibition, % at 38.7 µM; Vero cells, Shiga toxin protein synthesis inhibition reporter; in the data active = inhibition mostly above about 28%, no sharp cut-off; inactive = mostly below about 43%; also: 0% is about no effect
NS1 inh: influenza NS1 inhibition | Potency, µM (top dose mostly 46.1 µM), without a hit: at the highest dose activity, positive = more growth | 270,000 tested, 0.4% active | AID 2326; calls by dose curve; also: potency is read from the fitted curve at half-maximal effect; actives are rising curves; nearly all actives have a fitted effect of over 50% in size
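Read-out: OD600 growth recovery of NS1-expressing budding yeast. Cells grown overnight at 30C in -URA glucose medium, washed, resuspended and diluted 1:100 in 2% galactose assay medium, pH 6.0. Same strain lacking NS1 served as positive control.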
Pf growth 48h: P. falciparum growth inhibition at 48 hours (one generation); 310,000 tested, 5.9% active; Potency, µM (highest dose often 28.7 µM), without a hit: at the top dose activity change, negative = inhibition, most hits filed as inhibitors; P. falciparum luciferase growth in erythrocytes, 48 h; also: potency is read from the fitted curve at half-maximal effect; % is scaled to controls: 0 for no effect and ±100 for the full control effect
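In quantitative HTS format, infected erythrocytes bearing luciferase-reporter parasites were treated for a single generation at 37 C. Luminescence after adding detection reagent served as the growth measure.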
Numbers without * were called inactive; ? = inconclusive; / = not tested or not shown; [ ] = remark or other dose. In the library only some 21% were active in any assay of this set; here they are far more common. Unless noted, calls follow the shape of the dose curve; as a rule, active = well fitted inhibition curve with a large enough effect; inconclusive = small, poorly fitted or top-dose-only effect, or another doubt; inactive = no such curve, though single readings can be large or run the other way.

SMILES | Pf growth 96h | Cycloheximide cs | Shiga inhibitor | NS1 inh | Pf growth 48h
CC(=O)c1c(C)[nH]c(C(=O)NCCc2c[nH]c3ccccc23)c1C | 37.6% | 39.1* | 41.1* | 15.4% | 10.1%
COc1ccccc1N(Cc1ccccc1)S(=O)(=O)c1cccc(C(=O)NC2CC(C)(C)NC(C)(C)C2)c1 | 4.65µM* | / | / | / | 5.86µM*
CC1=NN(C(C#N)c2ccccc2C)C(c2ccccc2)C1 (centres undefined) | 0.0% | -0.7 | 25.8 | -4.9% | 8.4%
CCCn1cnc2sc(CC)cc2c1=O | 32.6% | 29.9* | 52.4* | -1.5% | 43.3%
Cn1c(CN2CCCC2)nc2cc(NC(=O)COc3ccc(Cl)cc3)ccc21 | / | -3.5 | -1.3 | -39.8% | ?
O=C(Nc1ccccc1)N(Cc1ccccc1)Cc1ccccc1 | 6.6% | -2.6 | -21.0 | -14.2% | 4.5%
N#Cc1ccsc1NC(=O)COc1ccc(-c2nnco2)cc1 | ? | 35.4* | 99.4* | -6.1% | 103.5%
C=CCOC(=O)C1=C(C)NC(=O)NC1c1ccc(OC(=O)c2ccco2)c(OC)c1 (centres undefined) | 15.6% | -2.1 | -24.3 | -0.2% | 3.9%
Cc1cccc(OCC(=O)Nc2nnc(S(=O)(=O)N3CCCCC3)s2)c1 | 7.38µM* | -2.7 | -7.2 | 18.4% | 18.6%
O=C(O)c1ccc(N=Nc2c(O)[nH]c3ccccc23)cc1 | ? | 38.7* | 56.1* | 2.8% | ?
COc1ccc2nc(SCC(=O)Nc3cc(C)on3)c(C#N)cc2c1 | 1.5% | -2.9 | -3.5 | 7.1% | 47.5%
CC(O)CNCCNCc1cccs1 (centres undefined) | 4.4% | 6.4 | 13.7 | / | 6.4%[5.75 µM]
CSc1cccc(CN2CCC(n3nccc3NC(=O)C3CC3)CC2)c1 | -1.4% | 4.8 | -9.9 | 11.5% | ?
O=C(CN1C(=O)NC2(CCCC2)C1=O)Nc1cc(Cl)ccc1N1CCOCC1 | 2.2% | / | / | / | ?
CC1CC(C)(C)NC(=S)N1CCCC(=O)Nc1ccc(F)cc1 (centres undefined) | ? | -2.6 | -3.3 | / | -8.9%
O=C(CC(=O)c1ccccc1)Nc1ccccn1 | ? | 43.2* | 76.5* | -1.8% | 206.9%
COc1ccc(OC)c(NC(=O)CN2C(=O)COc3ccc(S(=O)(=O)N4CCCC4)cc32)c1 | -22.1% | 1.1 | -5.1 | -10.3% | ?
CC(C)c1onc(C(=O)NCCc2ccccc2)c1[N+](=O)[O-] | ? | 52.9* | 81.7* | / | 16.8%
CCC(=O)NC(c1ccc(C)cc1)c1cc([N+](=O)[O-])c2cccnc2c1O (centres undefined) | 19.8% | 0.9 | -6.2 | 14.7% | ?
C=CCOn1c(=O)c(-c2ccc(F)cc2)[n+]([O-])c2ccccc21 | 29.0% | -1.2 | 7.3 | 2.3% | 35.9%
Cc1nc2nc(-c3ccc(Cl)cc3)cn2nc1C | / | 38.5* | 92.7* | 1.4% | 233.8%
COc1cc(/C=C/CN2CCC(CO)(CC3CCCCO3)CC2)ccc1O (centres undefined) | 0.0% | -0.4 | -11.3 | 3.9% | -5.0%
CSc1ccc(-c2nc(CN3CCCCC3c3cccnc3)c(C)o2)cc1 (centres undefined) | -26.0% | -1.4 | 15.4 | -2.5% | 8.28µM*
CC1(C)CC(NC(=O)c2ccc(Cl)c(S(=O)(=O)N(Cc3ccccc3)c3ccccc3)c2)CC(C)(C)N1 | 7.38µM* | / | / | / | 5.22µM*
Cc1ccc(-c2ccc(CCC(=O)O)n2-c2cccc(C(=O)O)c2)cc1 | 3.9% | 70.7* | 151.5* | 5.7% | 105.1%
SMILES | Pf growth 96h | Cycloheximide cs | Shiga inhibitor | NS1 inh | Pf growth 48h
Cc1ccc2c(c1)[C@H]1[C@H](CO2)[C@H](c2ccccc2)[C@]2(C)C(=O)Nc3cc(Cl)ccc3C(=O)N12 | 9.28µM* | / | / | / | 8.28µM*
Cc1cc(C)c(C)c(S(=O)(=O)NCC(=O)Nc2ccccc2F)c1C | 9.4% | -1.5 | 2.5 | -23.0% | -14.4%
CN(C(=O)c1cc2c(s1)-c1ccccc1S(=O)(=O)C2)c1ccccc1 | ? | 8.8 | 41.9 | -11.0% | 9.28µM*
C#CCOC(=O)/C(=C/C=C/c1ccccc1)NC(=O)c1ccccc1 | 24.6% | 32.6 | 13.7 | -7.5% | 9.5%
CCc1nn2cc(-c3ccccc3)nc2s1 | / | 6.4 | 4.7 | -39.7% | -11.6%
O=C(O)c1ccc(CSc2nc3ccccc3[nH]2)cc1 | ? | 1.0 | -6.2 | 3.7% | -5.3%
O=C(O)/C=C(\Oc1ccccc1)C1(O)CCCCC1 | 0.0% | -1.0 | -7.3 | -4.9% | 34.2%
O=C(Nc1ccc(Cl)cc1)Nn1cnc2ccccc2c1=O | 27.3% | 24.2* | 47.8* | -14.6% | 15.8%
CCC(=O)NC(c1ccc(C)cc1)c1ccc2cccnc2c1O (centres undefined) | 13.6% | 12.5 | 2.5 | -25.1% | 4.65µM*
C/C(=N\NC(=O)CN(c1ccccc1)S(C)(=O)=O)c1ccccc1O | ? | -3.0 | -6.7 | / | 11.7µM*
NCCNCCNCCN | -19.8% | -2.0 | -10.0 | -17.6% | -11.9%
CCC(=O)N1CCN(CCN=CC2=C(O)CC(c3ccc(OC)cc3)CC2=O)CC1 (centres undefined) | 22.0% | 1.8 | -5.1 | -2.4% | 18.4%
CCN1CCc2c(sc(NC(=O)c3ccc(C(=O)c4ccccc4)cc3)c2C(N)=O)C1 | ? | -2.5 | -10.9 | -2.7% | ?
CC1CC(C)(C)NC(=S)N1CCCC(=O)Nc1ccc2c(c1)OCCO2 (centres undefined) | ? | 41.5* | 115.6* | 11.8% | 111.3%
Cn1c(=O)[nH]c(=O)c2c1nc(N1CCCCC1)n2C/C=N/Nc1ccc(C(=O)O)cc1 | 47.0% | 62.0* | 45.8 | 0.9% | ?
O=C(Nc1cccc(C(=O)O)c1)Nc1ccccc1Cl | 48.1% | 30.7* | 98.2* | 3.1% | 445.2%
N/C(=N\OC(=O)c1ccc(Cl)c(Cl)c1)c1ccccn1 | 65.0% | 19.0* | 106.8* | -130.1% | -52.4%
C=CC[N+](C)(C)c1ccc(CCC(=O)CCc2ccc([N+](C)(C)CC=C)cc2)cc1 | 0.147µM* | / | / | / | 0.147µM*
O=C(Nc1ccc(NC(=O)C2CC2)cn1)c1ccccc1Cl | / | 33.3* | 49.5* | -3.4% | 69.8%
N#Cc1ccc(C23CC4(C2)[C@H](CN(Cc2ccc(-c5ccccc5)cc2)[C@@H]4c2ccccc2)C3c2ccccc2)cc1 (some centres undefined) | ? | -1.7 | -6.3 | 4.6% | 1.9%
CC(=O)c1cccc(NC(=O)c2ccc(N(C)S(=O)(=O)c3ccc(C)cc3)cc2)c1 | 8.28µM* | -1.7 | -22.0 | 14.2% | ?
C=C1C(=O)C=C2CN(C(=O)c3ccccc3)[C@@](Cc3ccc(F)cc3)(C(=O)OC)[C@@H]12 | ? | -10.9 | -30.5 | 5.3% | ?
Oc1ccc(NC(=S)N=Nc2c(O)[nH]c3ccccc23)cc1 | 37.2% | 19.7 | 50.9* | 11.1% | -4.8%
Cc1ccc(N2CCC(N3CCN(C)C(CCO)C3)CC2)cc1 (centres undefined) | ? | 2.5 | 11.3 | 9.5% | 4.1%
Cc1cc(C)c(C)c(S(=O)(=O)N2CCN(c3ccccn3)CC2)c1C | -2.1% | -2.5 | -1.0 | -48.5% | -2.8%
SMILES | Pf growth 96h | Cycloheximide cs | Shiga inhibitor | NS1 inh | Pf growth 48h
COc1cccc(CSc2nc3ccccc3[nH]2)c1 | 159.7% | 29.9* | 68.1 | -20.0% | 149.7%
Cc1nn(-c2ccccc2)c(Cl)c1/C=N\NC(=O)c1cnccn1 | 0.2% | -3.1 | -9.1 | 0.0% | -3.8%
Cc1cccc(OCCCC(=O)Nc2nccs2)c1 | / | 0.7 | -9.2 | -4.8% | ?
CC1CCCCN1C(=O)CSc1nnc(-c2ccc(Cl)s2)o1 (centres undefined) | 36.4% | 27.9* | 88.4* | -50.9% | 105.8%
CCC(C)[C@H](NC(=O)Nc1cccc(Br)c1)C(=O)OC (some centres undefined) | 41.6% | 8.4 | -12.1 | 1.8% | 9.8%
COc1ccc(C2CC(=O)OC3=C2C(=O)CC(C)(C)C3)c(OC)c1 (centres undefined) | ? | -3.8 | -9.2 | / | 10.4µM*
COc1ccc(NC(=O)COC(=O)c2ncc(Cl)c(Cl)c2Cl)c(OC)c1 | 2.2% | -2.4 | 2.0 | 4.3% | 13.0%
CCN(CC)S(=O)(=O)c1ccc2c(c1)c(=O)c(C(=O)NCCc1ccc(OC)c(OC)c1)cn2C | ? | -1.8 | 1.6 | 8.3% | ?

Screens: PubChem, National Center for Advancing Translational Sciences (NCATS)
